# In a collection of fitness landscapes (doi:10.1126/science.1257360):
# Whole data set: some 140,000 sequences, median “enrichment ratio after two sorts for PhoP signalling” near 0, cut for the highest 2% near 11. The sample holds the highest values, similar sequences and a random draw of the others, so the mix is not that of the screen.
# B1: PhoQ; a variant is named by its letters at X, in order, P23837 (parent)
# chain: MKKLLRLFFPLSLRVRFLLATAAVVLVLSLAYGMVALIGYSVSFDKTTFRLLRGESNLFYTLAKWENNKLHVELPENIDKQSPTMTLIYDENGQLLWAQRDVPWLMKMIQPDWLKSNGFHEIEADVNDTSLLLSGDHSIQQQLQEVREDDDDAEMTHSVAVNVYPATSRMPKLTIVVVDTIPVELKSSYMVWSWFIYVLSANLLLVIPLLWVAAWWSLRPIEALAKEVRELEEHNRELLNPATTRELTSLVRNLNRLLKSERERYDKYRTTLTDLTHSLKTPLXXLQXXLRSLRSEKMSVSDAEPVMLEQISRISQQIGYYLHRASMRGGTLLSRELHPVAPLLDNLTSALNKVYQRKGVNISLDISPEISFVGEQNDFVEVMGNVLDNACKYCLEFVEISARQTDEHLYIVVEDDGPGIPLSKREVIFDRGQRVDTLRPGQGVGLAVAREITEQYEGKIVAGESMLGGARMEVIFGRQHSAPKDE
# Variants of: B1
# Assay: enrichment ratio after two sorts for PhoP signalling (ratio (wild type AVST 3.29)); higher = more functional
# Conditions: with PhoP (E. coli)
row,Variant,enrichment ratio
1,KAWR,≤ 0.25
2,KQKI,≤ 0.25
3,TDSI,8.92
4,PNEG,≤ 0.25
5,MIVG,≤ 0.25
6,NTPE,≤ 0.25
7,KFFD,≤ 0.25
8,PYGG,≤ 0.25
9,PMVC,≤ 0.25
10,SEVQ,11.9
11,MEVQ,≤ 0.25
12,SQVQ,15.1
13,NEVQ,≤ 0.25
14,ATHP,≤ 0.25
15,SLVQ,0.637
16,ATVQ,13.9
17,ATVA,1.05
18,YTVQ,0.393
19,KYVQ,≤ 0.25
20,SCVQ,3.12
21,STVQ,12
22,NQCF,≤ 0.25
23,KRSQ,≤ 0.25
24,WTEW,≤ 0.25
25,QAYY,10.3

row,Variant,enrichment ratio
1,WESK,≤ 0.25
2,QQNY,2.46
3,WMDF,≤ 0.25
4,ACYH,≤ 0.25
5,QTFW,≤ 0.25
6,QCDH,18.8
7,QCTH,≤ 0.25
8,GYDH,≤ 0.25
9,QCNH,≤ 0.25
10,QCCA,≤ 0.25
11,QCGH,24.2
12,EMTV,≤ 0.25
13,PVLS,≤ 0.25
14,KFLE,≤ 0.25
15,KSER,≤ 0.25
16,FSLC,12.4
17,SILC,8.13
18,QGLC,15.9
19,MSTS,0.73
20,SSLC,15.2
21,FFLC,≤ 0.25
22,QFLC,≤ 0.25
23,MSLC,11.7
24,FPLC,≤ 0.25
25,QPLC,≤ 0.25

row,Variant,enrichment ratio
1,SYLC,0.631
2,FQLC,2.14
3,EGVI,≤ 0.25
4,VVAR,≤ 0.25
5,WYHC,≤ 0.25
6,SWDN,≤ 0.25
7,MGQS,≤ 0.25
8,LWFG,≤ 0.25
9,HKKG,≤ 0.25
10,RSIL,≤ 0.25
11,YKDC,≤ 0.25
12,IGWW,≤ 0.25
13,PKQD,≤ 0.25
14,LTKR,≤ 0.25
15,HYAP,≤ 0.25
16,MMLC,≤ 0.25
17,TSLC,18.4
18,KSLC,≤ 0.25
19,PNER,≤ 0.25
20,RFQL,≤ 0.25
21,SQAF,3.99
22,AIAF,12.4
23,SIAF,15.1
24,AKAF,5.84
25,KYAF,≤ 0.25

row,Variant,enrichment ratio
1,KKAF,≤ 0.25
2,GPRN,≤ 0.25
3,NCRE,≤ 0.25
4,DCLW,≤ 0.25
5,PYCA,≤ 0.25
6,HYKI,≤ 0.25
7,YMVL,≤ 0.25
8,DVFV,≤ 0.25
9,GYCS,≤ 0.25
10,RGCS,0.323
11,NGCS,≤ 0.25
12,GGCI,0.663
13,GGCS,13.1
14,TGCS,13
15,STCL,15.7
16,WLCL,≤ 0.25
17,MTCI,≤ 0.25
18,MTCL,12.8
19,GTCL,9.42
20,ITCL,≤ 0.25
21,PLCL,≤ 0.25
22,MTRL,≤ 0.25
23,LTCL,≤ 0.25
24,YTCL,5.77
25,SLCL,11.2

row,Variant,enrichment ratio
1,TTCL,18.5
2,GTAR,≤ 0.25
3,FHNH,≤ 0.25
4,YRKS,≤ 0.25
5,GQTP,≤ 0.25
6,THVR,≤ 0.25
7,MGQG,≤ 0.25
8,EIWF,≤ 0.25
9,RYFG,≤ 0.25
10,GLCL,13.5
11,GLNL,≤ 0.25
12,GLEL,≤ 0.25
13,MTME,≤ 0.25
14,IMWI,≤ 0.25
15,NGST,≤ 0.25
16,AGST,14.8
17,SMST,13.1
18,AIST,6.85
19,AHST,≤ 0.25
20,SMNT,≤ 0.25
21,ADST,≤ 0.25
22,NIST,≤ 0.25
23,RGST,≤ 0.25
24,TGST,15.2
25,TIST,12.7

row,Variant,enrichment ratio
1,KMST,≤ 0.25
2,RSCK,≤ 0.25
3,DWGV,≤ 0.25
4,FMYR,≤ 0.25
5,FQIQ,≤ 0.25
6,MCFN,4.25
7,HKST,≤ 0.25
8,NMST,≤ 0.25
9,AKST,6.32
10,AMST,12.2
11,DMST,≤ 0.25
12,TKST,15.4
13,YFCR,0.754
14,YQIY,≤ 0.25
15,WDCT,≤ 0.25
16,RGCY,≤ 0.25
17,MGCY,29.2
18,GGCY,16.1
19,MGWY,4.8
20,TGCY,8.48
21,QRCY,≤ 0.25
22,QHTT,≤ 0.25
23,KNTT,≤ 0.25
24,ERTE,≤ 0.25
25,QKMV,≤ 0.25

row,Variant,enrichment ratio
1,TYTC,≤ 0.25
2,MMSN,≤ 0.25
3,KMSG,≤ 0.25
4,DMSG,≤ 0.25
5,TMSN,12.5
6,NMSN,≤ 0.25
7,TMSG,24.1
8,PCVI,≤ 0.25
9,GRTV,≤ 0.25
10,QDSS,≤ 0.25
11,NESS,≤ 0.25
12,FVSS,≤ 0.25
13,FFSS,≤ 0.25
14,QRSS,≤ 0.25
15,QGSS,14.4
16,MESS,5.15
17,QESS,19.7
18,TESS,15
19,IMKM,≤ 0.25
20,LFRM,≤ 0.25
21,TWVL,≤ 0.25
22,WRGV,≤ 0.25
23,KLPK,≤ 0.25
24,EIYQ,≤ 0.25
25,SCCF,13.7

row,Variant,enrichment ratio
1,SECF,13.9
2,STCF,15.9
3,MCCF,4.87
4,YTCF,2.21
5,CTCF,≤ 0.25
6,NECF,≤ 0.25
7,KCCF,≤ 0.25
8,SQCF,11.4
9,SNCF,4.82
10,SRCF,≤ 0.25
11,MECF,≤ 0.25
12,PQGD,≤ 0.25
13,YMHS,≤ 0.25
14,GKRI,≤ 0.25
15,SAIV,3.88
16,ERRA,≤ 0.25
17,MTCF,1.4
18,TTCF,17.7
19,LTCF,≤ 0.25
20,IHTH,≤ 0.25
